# The panel holds about 83,000 compounds, 20% with a hit somewhere; the sample as a whole holds those more often.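 Results are percent growth after 48 hours of single-concentration exposure. 100 means growth as in untreated cells, lower positive values show inhibition; negative values down to -100 show cell death.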 The source made the active and inactive calls. Rule for the calls: active = growth percent below 10; inactive = the rest.
# Tested on: MDA-MB-468 breast
# Experiment: NCI-60 one-dose screen, 48 h (100 = growth as untreated, 0 = no growth, -100 = all killed)
# Settings: 10 µM unless noted
row,Structure (SMILES),growth
1,Cn1ccnc1C(=O)/C=C/c1ccc(CC(=O)Nc2ccc(F)cc2)cc1,-4.62% (active)
2,CCCc1n(Cc2ccc3ccccc3c2)c2ccccc2[n+]1Cc1ccc2ccccc2c1,-44.7% (active)
3,O=C(CCC(C(=O)c1ccccc1)c1ccccc1)c1ccccc1 (centres undefined),35.9% (inactive)
4,COc1cc(C(=O)/C=C/c2c(-c3cccs3)nc3ccccn23)cc(OC)c1OC,-30.4% (active)

# From PubChem BioAssay (NCI)
